Growth data for 40 molecules are collected here from PubChem BioAssay (NCI).

Several values for one entry are separate records, joined by “and”; a condition that tells them apart may be missing. Identical values can stand only once. About 83,000 compounds went through this panel and 20% of them were active in at least one assay; those are over-represented in the sample as a whole.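 Treatment: one concentration, 48 hours, 96-well format. Scoring: percent growth, with anything below 10 considered active.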 Activity calls are given as the source filed them.

The test system of this test is HL-60(TB) leukemia. In words: NCI-60 one-dose screen, 48 h (100 = growth as untreated, 0 = no growth, -100 = all killed). To be noted: 10 µM unless noted.
As for `Oc1ccc(/C=N/Nc2nnc(N/N=C/c3ccc(O)cc3O)c3ccccc23)c(O)c1`, the growth is -62.2% (active).
The result for `CCCCC(=O)c1ccco1` reads 103% (inactive).
For `Nc1n[nH]c2cccc(C#Cc3cccc(C(=O)Nc4cc(C(F)(F)F)cc(C(F)(F)F)c4)c3)c12` the value was 39.7% (inactive).
Turning to `O=C(/C=C/c1cccc2ccccc12)Nc1ncc(Cc2ccccc2)s1`, the growth is -11% (active).
The result for `Oc1nc(NCCc2ccccc2)sc1/C=C1\C=Nc2ncccc21` reads -6.57% (active) and 6.77% (active).
Consider `Cc1cc2c(O)c(-c3cccc(Cl)c3)c3sc(=O)oc3c2cc1C`, for which the growth was 23.2% (inactive).
The result for `CC(C)(C)c1nn(-c2ccccc2)c2c1C(=O)CSC(c1ccccc1Cl)N2` (stereo not given) reads -2.32% (active); that for `N/C(=N\c1nc2ccccc2s1)NC(=O)Nc1ccccc1Cl`, -27.3% (active); that for `COc1ccc2c(c1)c1nc3cc(C)c(C)cc3nc1n2CCN(C)C`, -26.4% (active).
For `C[C@H]1[C@H](C)CC[C@]2(C(=O)Nc3ccc4ncccc4c3)CC[C@]3(C)C(=CC[C@@H]4[C@@]5(C)CCCNC(C)(C)[C@@H]5CC[C@]43C)[C@H]12` the value was -45.2% (active); for `COc1ccc2nc(NCCCNCCO)c3sc4ccc(F)cc4c(=O)c3c2c1`, 25% (inactive); for `COc1ccc(/C=C/C(=O)O)cc1OC`, 103% (inactive) and 102% (inactive).
For `C[C@]12CC[C@@H]3c4ccc(O)cc4C[C@@H](O)[C@H]3[C@@H]1CC[C@@H]2O` the value was 101% (inactive); for `CC(=O)Nc1ccc2c(c1)Cc1cc(F)ccc1-2`, 66.8% (inactive); for `Cn1ccnc1C(=O)C(=O)Nc1ccc(CC(=O)Nc2ccccc2)cc1`, 107% (inactive).
Regarding `CN(C)C(C)(C)CC(C)(C)C`, the growth is 71.8% (inactive).
For `O=C1c2cc(Cl)ccc2S(=O)(=O)c2c(NCCCNCCO)nc3ccccc3c21` the value was -27% (active); for `Cc1nc(NC(=O)N2CCC[C@H]2C(N)=O)sc1-c1ccnc(C(C)(C)C(F)(F)F)c1`, 24% (inactive); for `CCN(Cc1ccc(CN(CC)C(=O)C(Br)Br)cc1)C(=O)C(Br)Br`, 13.1% (inactive).
For `COc1c(Cl)cc(Cl)c2ccc(C=C3C(=O)NC(=S)NC3=O)nc12` the value was 102% (inactive); for `O=C(c1ccccc1)C1OC1c1ccc([N+](=O)[O-])cc1` (stereo not given), 61.6% (inactive).
For the molecule `CCCCN1C(=O)c2cccc3c(-c4ccc5c(c4)ncn5C4CCCCC4)ccc(c23)C1=O`, the growth was 99.7% (inactive).
The result for `COc1ccc(COC(C)=O)cc1` reads 112% (inactive); that for `COc1ccc(-c2nc(SCC(=O)Nc3nc(-c4ccccc4)cs3)[nH]c(=O)c2C#N)cc1`, 92% (inactive); that for `Nc1ccccc1SC(CC(=O)c1ccccc1)c1c(Cl)cccc1Cl` (stereo not given), 54.8% (inactive).
Consider `O=Nc1c(O)ccc2ccccc12.O=Nc1c(O)ccc2ccccc12.O=Nc1c([O-])ccc2ccccc12.[Fe+3]`, for which the growth is 105% (inactive).
Regarding `COCCNC(=O)c1ccc(-c2nc3ccc4[nH]ncc4c3c3c2CCCC3)cc1`, the growth is 11.4% (inactive).
For `COc1cc(CNCCN2C(=O)c3ccc4c5c(ccc(c35)C2=O)C(=O)N(CCNCc2cc(OC)c(OC)c(OC)c2)C4=O)cc(OC)c1OC` the value was -48.7% (active).
The result for `COc1ccc2c(NCCCCCCCCNc3c4ccccc4nc4cc(OC)ccc34)c3ccccc3nc2c1` reads -92.3% (active); that for `CSc1nc(N)nc2c1ncn2C`, 75.8% (inactive).
For `Cc1c(-c2noc(-c3ccc([N+](=O)[O-])cc3)n2)no[n+]1[O-]` the value was 102% (inactive).
In the case of `COCCNC(C(=O)c1ccccc1)c1ccccc1` (stereo not given), the growth was 103% (inactive).
The result for `CCN(CC)CCOc1ccc2c(c1)C(=O)c1cc(OCCN(CC)CC)ccc1-2` reads 94.2% (inactive) and 36.5% (inactive).
`O=c1cc(-c2ccccc2)oc2c(O)c(O)ccc12`: the growth was 59.4% (inactive).
Consider `COc1ccc(CN2C(=O)/C(=C\c3cc(OC)c(OC)c(OC)c3)c3ccccc32)cc1`, for which the growth is -16.2% (active).
For `Oc1c(Cl)cc(Cl)c2cccnc12` the value was 56.4% (inactive) and 5.89% (active); for `C=C(CNCCc1ccc(O)cc1)[C@@H]1CC[C@]2(CO)CC[C@]3(C)[C@H](CC[C@@H]4[C@@]5(C)CCC(NCCO)C(C)(C)[C@@H]5CC[C@]43C)[C@@H]12` (stereo not given in full), -46.4% (active).
The result for `Nc1ccc(S(=O)(=O)c2ccc(N)cc2)cc1` reads 67.4% (inactive); that for `CN1CCN(c2ccc(C(=O)Nc3cccc(C#Cc4cccc5[nH]nc(N)c45)c3)cc2C(F)(F)F)CC1`, -36.1% (active); that for `CN(C)CCCn1c(=O)c2ccccc2c2ccccc21`, 63.4% (inactive).
